Measurements reported in PubChem BioAssay AID2599 (Sanford-Burnham Center for Chemical Genomics, 2010).
In all, about 330,000 compounds went through this assay and about 5,800 (1.8%) were called active.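 The calls were made as follows: active = inhibition above about 50% at the single tested dose (limit read from the data); inactive = the rest.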 The sample as a whole holds a higher share of actives than the screen did.

target: Sentrin-specific protease 6 (Homo sapiens) (UniProt Q9GZR1); assay: SENP6 protease inhibitors, primary screen, biochemical, luminescence, uHTS (AID 2599); settings: Recombinant SENP6 catalytic domain, aminoluciferin luminescence; at 10 µM; stronger effect = higher value;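 also: plate controls were DMSO wells with enzyme for no effect and DMSO wells lacking enzyme for full effect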
Sequence (Q9GZR1 628-1112 limits assumed): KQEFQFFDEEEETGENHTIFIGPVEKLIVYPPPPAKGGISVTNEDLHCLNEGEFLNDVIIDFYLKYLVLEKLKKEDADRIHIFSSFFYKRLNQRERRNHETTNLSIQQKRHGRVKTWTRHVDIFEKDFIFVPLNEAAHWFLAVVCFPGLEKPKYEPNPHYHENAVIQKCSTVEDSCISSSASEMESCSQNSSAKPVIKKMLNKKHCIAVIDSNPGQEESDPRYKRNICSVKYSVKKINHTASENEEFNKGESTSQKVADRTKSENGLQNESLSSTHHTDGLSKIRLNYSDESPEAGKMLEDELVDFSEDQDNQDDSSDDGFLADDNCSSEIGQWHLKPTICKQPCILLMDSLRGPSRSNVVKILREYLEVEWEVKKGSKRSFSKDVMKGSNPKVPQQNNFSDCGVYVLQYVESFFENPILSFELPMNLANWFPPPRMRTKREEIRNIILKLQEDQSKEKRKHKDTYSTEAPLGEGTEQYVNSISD

inhibition, inactive:
O=C(O)Cc1ccc(NC(=O)Nc2cccc3ccccc23)cc1 -11.3%, O=C(NC(Nc1nc2ccc([N+](=O)[O-])cc2s1)(C(F)(F)F)C(F)(F)F)c1ccccc1 -1.71%, O=C(CCC(=O)n1ncc2ccccc21)NCc1ccccc1Cl 15.9%, O=C(Oc1ccc(Br)cc1C(=S)N1CCOCC1)c1cccc([N+](=O)[O-])c1 -3.34%, CNCC(O)c1ccc(O)c(O)c1 (configuration not stated) -10.1%, COc1cc(/C=C/C(=O)OCC(=O)NC(=O)NCc2ccccc2)ccc1OCC#N -0.36%, CC(C)c1cc(C(=O)N/N=C/C(Br)=C/c2ccccc2)n[nH]1 2.83%, Cc1cccc2c(=O)n3c(nc12)CCCCC3 9.44%, O=C(O)c1ccccc1-c1ccccc1C(=O)Nc1cccc2ccccc12 -15.6%, CCc1cc(C(=O)Nc2nnc(C3CC3)s2)sc1C -7.34%, O=S(=O)(c1ccc(Br)cc1)N1CCC(c2nc3ccccc3[nH]2)CC1 -3.25%, COc1cc(OC)c(NC(=O)C2CCCN2C(=O)OCc2ccccc2)cc1Cl (configuration not stated) -8.31%, COc1ccc2oc(-c3cccc(NC(=O)CSc4ccc(Cl)cc4)c3)nc2c1 -0.568%, CCOc1ccc(S(=O)(=O)N2CCC(C(=O)OCc3ccc(OC)cc3)CC2)cc1 -11.1%, O=C(NCCS(=O)(=O)NCc1ccc(Cl)cc1)c1ccccc1 -0.893%, O=C1c2ccccc2NC(c2ccc(-c3cccc(Cl)c3)o2)N1O (configuration not stated) 2.11%, O=S(=O)(Cc1nnnn1-c1ccccc1)c1ccccc1 6.33%, Cc1ccc(N2C(=O)C3C4C=CC(CC4)C3C2=O)cc1Cl (configuration not stated) 14.5%, Fc1c(F)c(C(F)(F)F)c(F)c(F)c1N1CCN(c2ccc3nnc(C(F)(F)F)n3n2)CC1 3.56%, COc1ccc(N2CCN(C(=O)/C(C#N)=C/c3ccccc3)CC2)cc1 1.08%, Cc1nn(CC(=O)Nc2ccc(F)cc2)c(=O)c2ccccc12 -16.4%, O=C(COC(=O)c1cc(S(=O)(=O)N2CCOCC2)ccc1F)NC1CC1 -2.29%

inhibition, active:
O=C(Nc1cccc2ccccc12)c1onc2c1CCCC2 84%, c1ccc(-c2noc(-c3cccs3)n2)nc1 92%, Brc1ccccc1C1Nc2cccc3cccc(c23)N1 51.7%, Cc1ccccc1C(=O)Nc1ccc(N2CCCCCC2)cc1 72.7%, Cc1ccc(S(=O)(=O)C(C#N)c2nc3ccccc3nc2N2CCCC2)cc1C (configuration not stated) 75.9%
